We go through 16 molecules from PubChem BioAssay (NCI).

The panel holds about 83,000 compounds, 20% with a hit somewhere; the sample as a whole holds those more often.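 The test compound was applied at a single concentration to cells in 96-well plates for 48 hours, and percent growth was recorded.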 Activity calls are given as the source filed them. Rule for the calls: active = growth percent below 10; inactive = the rest.

In this experiment the test system is HOP-62 NSCLC. Nature of the experiment: NCI-60 one-dose screen, 48 h (100 = growth as untreated, 0 = no growth, -100 = all killed). The settings on record: 10 µM unless noted.
In the case of `COc1ccc(OC)c(/C=N/Nc2ncnc3c2c(C)nn3C)c1`, the growth is 92% (inactive).
The figure for `Cc1c[n+](Cc2ccc3ccccc3c2)cn1Cc1ccc2ccccc2c1` is 33.2% (inactive).
The figure for `COc1cc(OC)c(/C=C/C(=O)c2c(OC)cccc2OC)c(OC)c1` is 40.1% (inactive); for `COC(=O)c1c(C)nc(C)c2c1C(=O)C(Br)=C(NCc1ccccc1)C2=O` it is 87.1% (inactive).
Turning to `CCNCCNc1cc(-c2ccc(C(F)(F)F)cc2)c(C#N)c2nc3ccccc3n12`, the growth is -67.7% (active).
Consider `CSc1nc2ccccc2cc1/C=[N+](\[O-])c1ccccc1`, for which the growth was 67.9% (inactive).
Regarding `CC(=O)Oc1ccc(N2C(=O)C(Cl)=C(Nc3cccc(C(F)(F)F)c3)C2=O)cc1`, the growth was 96.9% (inactive).
The figure for `CC(=O)Oc1ccc(C)cc1C` is 105% (inactive); for `O=C(Nc1ccc(Oc2cccc(Cl)c2)c(Cl)c1)c1cnccn1` it is 41% (inactive); for `CCC(=O)Oc1ccc(-c2ccccc2)cc1Br` it is 104% (inactive).
The value for `CCN(CC)CC(O)COc1c(Br)c(Br)c(Br)c2c1OC(C)(C)C2` (stereo unspecified) was 96.8% (inactive); that for `Fc1cc2c(cc1Cl)N(c1ncnc3ccc(-c4ccc5n[nH]nc5c4)cc13)CC2` was 72.3% (inactive); that for `Nc1c(C(=O)Nc2ccncc2)sc2nc3c(cc12)C(O)CCC3` (stereo unspecified) was 98.7% (inactive).
For `CCOC(=O)c1cc2c(n1Cc1cc(OC)c(OC)c(OC)c1)-c1nc(N)sc1CCC2`, the growth was 44.3% (inactive).
The figure for `Cc1ccc(Nn2c(SCC(=O)Nc3nc(-c4ccccc4)cs3)nc(C)c2C)cc1` is 73.1% (inactive).
The figure for `O=C(NCc1ccc(Cl)cc1Cl)C1CCC(=O)N1c1cccs1` (stereo unspecified) is 92.9% (inactive).
